This note sets out measurements from PubChem BioAssay AID493011 (Sanford-Burnham Center for Chemical Genomics, 2011).

Out of some 330,000 compounds screened, about 1,400 (0.42%) were called active. The sample holds actives, similar compounds and a random draw of the others, so the mix is not that of the screen. Values without a mark were called inactive.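 Rule for the calls: active = at least 40% inhibition at 20 µM here, with at most 30% in a related deaminase screen; inactive = the rest.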

By inhibition is commonly meant the relative decrease from the control value, in per cent.

The target in the assay is DNA dC->dU-editing enzyme APOBEC-3A (Homo sapiens) (UniProt P31941). The assay can be described thus: blockers of A3A cytidine deamination on DNA – biochemical, FAM/TAMRA oligo cleavage fluorescence, selectivity assay for APOBEC3G inhibitor project, primary screen (AID 493011).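 Note: plate controls were A3A with DMSO for no effect and wells lacking A3A enzyme for full effect.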 The following applies: recombinant A3A, FAM/TAMRA ssDNA deamination fluorescence; at 20 µM; hits give high values.
Sequence of DNA dC->dU-editing enzyme APOBEC-3A (Homo sapiens) (P31941 whole entry, looked up): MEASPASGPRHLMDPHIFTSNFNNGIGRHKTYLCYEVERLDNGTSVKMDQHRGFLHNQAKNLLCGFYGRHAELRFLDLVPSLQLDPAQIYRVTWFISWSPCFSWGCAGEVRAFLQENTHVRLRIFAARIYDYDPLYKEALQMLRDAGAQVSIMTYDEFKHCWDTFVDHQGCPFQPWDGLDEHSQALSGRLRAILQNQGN
As to `Cc1ccc(-c2nc(C#N)c(NCCCn3ccnc3)o2)cc1`, the inhibition is 0.374%.
The same measure for `CCN1C(=O)N[C@@H](CCc2ccccc2)C(C(=O)OC)=C1C`: -3.29%; for `CC(O)C(NS(=O)(=O)c1ccc(Cl)cc1)C(=O)OCc1cc([N+](=O)[O-])cc2c1OCOC2` (stereo not given): -3.62%.
The same measure for `CCN1C(=NCC(C)C)N[C@@H](CCc2ccccc2)[C@H](C(=O)NCC(C)C)[C@H]1C`: 53.8% (active).
For the compound `CC(C)Cc1ccc(C(C)C(=N)N)cc1` (stereo not given), the inhibition was 2.27%.
The same measure for `Cc1ccc(NS(=O)(=O)c2ccc(C(C)C)cc2)cc1S(=O)(=O)N1CCOCC1`: 3.31%.
As to `CCCn1c(SCC(=O)N2CCc3ccccc32)nnc1-c1ccncc1`, the inhibition was -1.68%.
The same measure for `CCN(CC(=O)N1CCCC1)S(=O)(=O)c1ccc(F)cc1`: -1.08%; for `COc1ccccc1C(CNC(=O)c1cccc(S(=O)(=O)Nc2ccc(F)cc2)c1)N(C)C` (stereo not given): -4.98%; for `COCCCn1c(Cc2csc(Nc3cccc(Cl)c3)n2)nnc1SCC(=O)OC1CCCCC1`: 50.4% (active).
The same measure for `CCc1ccc(OCC(O)CN2CCN(CCO)CC2)cc1` (stereo not given): -7.28%; for `CCC(=O)N(CCc1ccccc1)Cc1cc2cc(C)ccc2[nH]c1=O`: -6.3%.
Next, `O=C(NCCCn1ccnc1)c1cc(Br)c(Br)s1`: -1.2%; `COc1ccc(/C=C/C(=O)OCC(=O)NCc2cccs2)cc1OC`: 2.47%.
In the case of `COc1ccc(-c2ocnc2C(=O)Nc2ccc3c(c2)CCC3)cc1`, the inhibition is -0.367%.
For `CCO[C@H]1OC(C(=O)N2CCN(Cc3ccccc3)CC2)=C[C@@H](c2cn(C(C)=O)c3ccccc23)[C@@H]1CCCO`, the inhibition was -2.14%.
In the case of `CCCc1cc(=O)[nH]c(SCc2ccc(C#N)cc2)n1`, the inhibition is -3.79%.
`CC(C)(C)C1CCC(C(=O)Nc2cccnc2)CC1` (stereo not given): the inhibition was -2.44%.
Take `NC(=O)c1ncc(C(F)(F)F)cc1Oc1ccc(F)cc1`: the inhibition was 2.03%.
Next, `COc1ccccc1CNC(=O)COC(=O)c1sc(C)nc1C`: -1.57%.
Next, `c1ccc(C(c2ccccc2)N2CCN(Cc3nnnn3C3CCCCC3)CC2)cc1`: -5.77%; `CCOc1ccc(C(=O)CCN2CCOCC2)cc1`: -4.07%.
The same measure for `C[n+]1ccc(C(=O)NCc2ccccc2)cc1`: 77.2% (active); for `CCCc1nnc(SCC(=O)Nc2ccc(C(=O)OCC)cc2)o1`: -2.03%; for `CCn1c(SCC(=O)Nc2ccc3c(c2)OCCO3)nnc1-c1ccncc1`: -2.5%.
`COc1ccc(CN(C)C(=O)c2cc(-c3ccc(C)cc3C)nc3ccccc23)c(OC)c1OC`: the inhibition is -0.735%.
On to `COc1ccc(C(=O)NC2(C(F)(F)F)NC(=O)N(CCCc3ccccc3)C2=O)c(OC)c1OC` (stereo not given), for which the inhibition was 1.49%.
Next, `COc1ccc(C)cc1NC(=O)CCCN1C(=O)NC(C)(C)C1=O`: 47.3% (active).
As for `O=C(CN1C(=O)c2cccc3cccc(c23)C1=O)N1CCCCC1`, the inhibition is -1.16%.
The same measure for `CC(C)(C)NC(=O)c1ccc(Cn2cc(C(F)(F)F)ccc2=O)cc1`: -2.36%; for `C=CC1=C(C(=O)O)N2C(=O)[C@@H](NC(=O)/C(=N/OCC(=O)O)c3csc(N)n3)[C@H]2SC1`: 57.5% (active); for `CC(C)c1c(O)nc(SCCOc2ccc(Cl)cc2)[nH]c1=O`: -2.86%.
In the case of `COc1ccc(CNc2nnnn2C)cc1`, the inhibition was 63.5% (active).
Next, `CCC(=O)Nc1ccc(Nc2nc(Cl)nc(Nc3ccc(NC(=O)CC)cc3)n2)cc1`: -1.91%; `CC(=O)c1ccc(NC(=S)N(Cc2ccccc2)C(C)C2CC2)cc1` (stereo not given): 0.493%.
The same measure for `CCn1c(SCC(=O)Nc2cccc(F)c2)nnc1-c1cc2cc(Br)ccc2o1`: 49.5% (active); for `CCN(Cc1ccccc1)C(=O)CN1C(=S)NC(C)(C)CC1C` (stereo not given): -4.37%.
The same measure for `O=C1N/C(=C/c2cccn2-c2ccccc2)C(=O)N1c1cccc(Cl)c1`: 0.178%; for `CC1CCCCC1NC(=O)CSc1nnc(N)s1` (stereo not given): -0.077%; for `O=C(Nc1ccccc1)c1cc2ccccc2[nH]1`: 2.51%.
As to `CC(/C=C/c1ccco1)=N/NC(=O)C1COc2ccccc2O1` (stereo not given), the inhibition is -6.53%.
As to `CC1=NN(C(=O)CCc2ccccc2O)C(O)(C(F)(F)F)C1` (stereo not given), the inhibition is 54.8% (active).
Consider `Cc1ccc(C(=O)NC(=S)Nc2ccc3[nH]c(=O)[nH]c3c2)cc1C`, for which the inhibition was -1.4%.
The same measure for `CCN(Cc1cc2cc(C)ccc2[nH]c1=O)S(=O)(=O)c1ccccc1`: -2.49%; for `CN(C)/C=C1\C=C(c2ccccc2)OC1=O`: 0.636%.
Take `Cc1cc(=O)[nH]c(SCc2cccc(F)c2)n1`: the inhibition is -0.614%.
As to `C/C(=N\NC(=O)c1cc(-c2ccc(O)cc2)nc2ccccc12)c1cccnc1`, the inhibition was -0.382%.
With `CCOc1ccc(CNC(=O)C2CC(=O)N(C3CCCC3)C2)cc1OC` (stereo not given), the inhibition was -5.29%.
Next, `C[N+]1(CC(O)COc2ccccc2)CCN(C(=O)c2ccc([N+](=O)[O-])cc2)CC1` (stereo not given): 67.8% (active); `N#Cc1ncc(C(F)(F)F)cc1Oc1cccnc1`: 60.4% (active); `CCN1C(=O)N[C@@H](c2ccccc2)C(C(=O)OC)=C1C`: 4.12%.
The same measure for `COc1ccc(S(=O)(=O)N2CCCC(C(=O)Nc3ccc(NC(=O)c4ccccn4)cc3)C2)cc1` (stereo not given): 0.311%.
Next, `CCCCCCn1c(SCC(=O)c2ccccc2)nc2c1c(=O)[nH]c(=O)n2C`: -3.65%; `Cc1cc(C)cc(Oc2c(C(F)(F)F)oc3cc(OCC(=O)O)ccc3c2=O)c1`: 9.37%; `COc1cccc([C@H](O)Cn2cc(-c3ccc(CON=C(C)C)cc3)nn2)c1`: 2.45%.
As for `O=C(Nc1ccccc1N1CCOCC1)c1ccc(OCc2cscn2)cc1`, the inhibition was 3.65%.
With `CCCc1nnc(SCC(=O)N2C(C)CCCC2C)n1CC` (stereo not given), the inhibition was 0.831%.
Turning to `O=C(CN1CCOC1=O)N1CCCC(Nc2ccc(F)c(F)c2)C1` (stereo not given), the inhibition was -3.28%.
In the case of `CC(C)CCN1CCC(C)(NC(=O)c2ccccc2)C1=O` (stereo not given), the inhibition was 0.313%.
Next, `CN1CCN(S(=O)(=O)c2cccc(C(=O)Nc3sccc3C#N)c2)CC1`: 0.346%; `CC(=O)Nc1ccc(NC(=O)C2CCCN(S(=O)(=O)c3ccc(Cl)cc3)C2)cc1` (stereo not given): 94.5% (active); `CC1CCN(S(=O)(=O)c2ccc(S(=O)(=O)NCc3ccco3)cc2)CC1`: -4.88%.
For the compound `Cc1snc(SCc2c(F)cccc2Cl)c1C#N`, the inhibition is 44.2% (active).
In the case of `O=C1c2oc3ccccc3c(=O)c2C(c2cccc(O)c2)N1c1ccccn1` (stereo not given), the inhibition is 51.3% (active).
As for `O=C(Nc1ccc(N2CCOCC2)c(Cl)c1)c1ccc(S(=O)(=O)N2CCOCC2)cc1`, the inhibition was 2.6%.
For `CCS(=O)(=O)C1=NSC2=NC(=O)/C(=C\c3ccc(OS(=O)(=O)c4ccccc4)cc3)C(=N)N21`, the inhibition was -0.304%.
Next, `Cc1ccc(CCCOC(=O)C[N+]2(C)CCCC2)cc1`: 29.9%; `O=C(CSc1ccc([N+](=O)[O-])cn1)Nc1ccc(N2CCOCC2)c(Cl)c1`: -1.64%; `O=C(c1ccc(CS(=O)(=O)c2ccccc2)o1)N1CCN(c2ccccc2)CC1`: 40% (active).
The same measure for `Cc1ccc(-c2ccc(=O)n(CC(=O)NCCCN3CCCCC3)n2)cc1`: -1.5%.
Next, `CCN1C(=S)N[C@@H](CCc2ccccc2)[C@H](C(=O)OC)[C@H]1C`: -3.49%.
With `CN1CCN(c2ccc(S(=O)(=O)N3CCOCC3)cc2NC(=O)CCc2ccccc2)CC1`, the inhibition is 3.6%.
Consider `O=C(N/N=C/C=C/c1ccccc1)C1CC1(c1ccccc1)c1ccccc1` (stereo not given), for which the inhibition was 1.87%.
The same measure for `O=C(COC(=O)Cc1ccccc1F)NNC(=O)c1ccc(Cl)cc1`: 2.91%; for `Cc1cccc(OCC(=O)NCCNC(=O)c2cccnc2)c1`: -1.26%; for `CC(=O)N/C(=N/c1nc(C)cc(C)n1)Nc1ccc(F)cc1F`: -1.6%.
The same measure for `Cc1ccc(CCCOC(=O)C[N+]2(C)CCCCC2)cc1`: 75.2% (active); for `CCS(=O)(=O)C1=NSC2=NC(=O)/C(=C\c3cc(C)n(-c4cccc(OC)c4)c3C)C(=N)N21`: -3.79%.
As for `COc1ccc2[nH]c(=O)c(-c3noc(-c4ccc(F)cc4)n3)cc2c1`, the inhibition was 70.7% (active).
The same measure for `O=C(NNC(=O)c1cnccc1C(F)(F)F)c1ccc(Cl)cc1`: -3.45%.
The same measure for `O=[N+]([O-])c1cc(S(=O)(=O)N2CCCC2)ccc1NN=C1CCCC1`: -1.16%.
`Cc1cc(C)n2nc(C(=O)Oc3ccc4c(c3)OCO4)nc2n1`: the inhibition is 0.02%.
Consider `CC[C@]1(C(=O)OC)[C@H]2C(=O)N(C)C(=O)[C@H]2[C@H]2CN(C)C(=NCc3ccccc3)N21`, for which the inhibition is 2.1%.
For `CC(=O)Nc1ccc(S(=O)(=O)Oc2ccc(/C=N/N=C3/NC(=O)C(CC(=O)O)S3)cc2)cc1` (stereo not given), the inhibition was -1.33%.
The same measure for `CC(=O)Nc1ccc(NC(=O)CSc2nnc(C3CC3)n2-c2ccccc2)cc1`: 10.5%; for `O=C(CSc1nc2ccccc2c(=O)[nH]1)Nc1nc(-c2ccc(Br)cc2)cs1`: 44.5% (active); for `O=C(CNC(=O)c1ccc(Br)o1)Nc1ccccc1`: -8.36%.
`COc1ccc(CCNC(=O)c2cc3sccc3n2C)cc1OC`: the inhibition is 5.91%.
The same measure for `O=C(NCCCNCc1ccccc1)c1ccc(/C=N/O)nc1`: 0.078%.
Turning to `COc1ccc(Cc2nnc(NC(=O)c3ccc(OC)cc3OC)s2)cc1`, the inhibition was 52.7% (active).
